In PubChem BioAssay AID1211 (NMMLSC, 2008) one finds inhibition of ligand binding data, which are given here for 39 molecules.

A number with no mark means an inactive call. The source made the active and inactive calls. The rule behind the calls is not given here.

Sequence of Estrogen receptor (Homo sapiens) (P03372 whole entry, looked up): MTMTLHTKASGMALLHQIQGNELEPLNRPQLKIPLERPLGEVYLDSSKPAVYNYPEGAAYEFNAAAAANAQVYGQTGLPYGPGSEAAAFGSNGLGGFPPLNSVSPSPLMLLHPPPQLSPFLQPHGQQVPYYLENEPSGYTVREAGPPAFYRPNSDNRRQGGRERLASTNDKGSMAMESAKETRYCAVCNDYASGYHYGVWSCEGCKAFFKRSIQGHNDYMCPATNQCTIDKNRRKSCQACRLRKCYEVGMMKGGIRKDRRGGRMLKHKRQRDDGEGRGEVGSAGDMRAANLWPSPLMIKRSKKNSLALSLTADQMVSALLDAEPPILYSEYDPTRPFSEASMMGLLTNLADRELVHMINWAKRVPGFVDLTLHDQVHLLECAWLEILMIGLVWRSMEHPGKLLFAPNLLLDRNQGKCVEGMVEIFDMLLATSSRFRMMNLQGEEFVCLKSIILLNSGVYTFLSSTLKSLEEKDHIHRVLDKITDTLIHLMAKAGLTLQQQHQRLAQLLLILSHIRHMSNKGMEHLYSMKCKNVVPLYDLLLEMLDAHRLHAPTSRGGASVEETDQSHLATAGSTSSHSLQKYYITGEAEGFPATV

The test has as its target Estrogen receptor (Homo sapiens) (UniProt P03372). The test is described as follows: ERalpha ligand binders by competition, primary screen, cell-based, Cos7 ERalpha-GFP, flow cytometry (AID 1211).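 Note: 0% = DMSO vehicle wells and 100% = no E2-Alexa633 signal left.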 Conditions: fluorescent ligand competition, at 10 µM, stronger effect = higher value.
Regarding `COc1ccc(NS(=O)(=O)c2ccc3c(c2)[C@H]2C=CC[C@H]2[C@@H](c2cccc(OC)c2OC)N3)cc1`, the inhibition of ligand binding is 0%.

`CC12CCCCC1(O)[N+](=O)C1=C(CCCC1)N2[O-]` (centres undefined): the inhibition of ligand binding is 3%.

As to `CCOC(=O)N1CCc2[nH]c3ccc(C)cc3c2C1`, the inhibition of ligand binding is 6%.

Turning to `CCC1(CC)NC(=O)N(CC(=O)Nc2sc3c(c2C(N)=O)CCC3)C1=O`, the inhibition of ligand binding was 38%.

Regarding `Cc1csc(C(C#N)C(=O)c2ccncc2)n1` (centres undefined), the inhibition of ligand binding was 33%.

On to `COc1ccc(C(=O)N/N=C(\C)c2ccc3c(c2)C2C=CCC2C(c2ccccc2)N3)cc1` (centres undefined), for which the inhibition of ligand binding is 73% (active).

With `COc1cc([C@@H]2Nc3ccc(S(=O)(=O)Nc4ccccc4F)cc3[C@@H]3C=CC[C@@H]32)cc(OC)c1OC`, the inhibition of ligand binding is 5%.

For `CCCCOc1cc(OCCCC)c2c3c(c(=O)oc2c1)CCCC3`, the inhibition of ligand binding is 19%.

For the molecule `CC1(C)CC(=O)c2cn(-c3ccc(Cl)cc3)c(=N)c(C#N)c2C1`, the inhibition of ligand binding is 35%.

Take `COc1ccc2[nH]c3c(c2c1)CCNC3C1CC=C(C)CC1` (centres undefined): the inhibition of ligand binding is 0%.

As to `Cc1nc(-c2ccc(O)c(O)c2)cs1`, the inhibition of ligand binding is 17%.

Consider `CC1(C)C=C(c2ccc(O)cc2)CC(C)(C)N1`, for which the inhibition of ligand binding is 8%.

Consider `COc1ccc(NS(=O)(=O)c2ccc3c(c2)[C@H]2C=CC[C@H]2[C@@H](c2ccc(F)cc2)N3)cc1`, for which the inhibition of ligand binding was 14%.

As for `COc1cc(C2C(C#N)=C(N)Oc3cc(C)oc(=O)c32)cc2c1OCO2` (centres undefined), the inhibition of ligand binding is 9%.

Consider `CCOc1ccc(NS(=O)(=O)c2ccc3c(c2)[C@H]2C=CC[C@H]2[C@@H](c2ccc([N+](=O)[O-])cc2)N3)cc1`, for which the inhibition of ligand binding was 9%.

As for `O=C(O)c1ccc([N+](=O)[O-])c2c1NC(c1ccccc1)C1CC=CC21` (centres undefined), the inhibition of ligand binding is 100% (active).

Consider `C=CCn1c(COc2ccccc2F)nnc1SCC(=O)NC(=O)NCc1ccco1`, for which the inhibition of ligand binding was 11%.

As to `COc1ccc2c(c1)C1OCCC1C(c1ccco1)N2` (centres undefined), the inhibition of ligand binding was 46%.

For the molecule `CCCOc1cc(OCCC)c2c3c(c(=O)oc2c1)CCCC3`, the inhibition of ligand binding was 3%.

In the case of `CC1Cc2ccccc2N1C(=O)CSc1nnc(-c2ccc(S(=O)(=O)N3CCCC3)cc2)o1` (centres undefined), the inhibition of ligand binding is 56%.

For the molecule `Nc1ccc2nc3n(c(=O)c2c1)CCC3`, the inhibition of ligand binding is 34%.

Take `CC(=O)Oc1ccc2c(c1)CCC1C2C(O)CC2(C)C(=O)CCC12` (centres undefined): the inhibition of ligand binding was 15%.

Regarding `Cc1ccn2c(NCc3ccc4c(c3)OCO4)c(-c3ccc(O)cc3)nc2c1`, the inhibition of ligand binding is 32%.

`CC(=O)c1ccc2c(c1)C1C=CCC1C(c1ccc(S(=O)(=O)N3CCOCC3)cc1)N2` (centres undefined): the inhibition of ligand binding is 0%.

Regarding `CCOC(=O)COc1cc2oc(=O)c3c(c2cc1CC)CCCC3`, the inhibition of ligand binding was 0%.

Turning to `CCc1cc2c3c(c(=O)oc2cc1OC)CCCC3`, the inhibition of ligand binding is 0%.

`CCCCCCc1cc2c3c(c(=O)oc2cc1OCC(N)=O)CCC3`: the inhibition of ligand binding is 3%.

`CSC(=O)CNC1(Cc2ccc(O)cc2)CCCCC1`: the inhibition of ligand binding was 11%.

Regarding `Cc1sc2ncnc(NCc3ccco3)c2c1C`, the inhibition of ligand binding is 0%.

In the case of `Cc1ccc(NC(=O)CSc2nnnn2-c2ccc3c(c2)OCO3)cc1C`, the inhibition of ligand binding was 33%.

On to `COc1cccc(NS(=O)(=O)c2ccc3c(c2)C2C=CCC2C(c2ccc(C(=O)O)cc2)N3)c1` (centres undefined), for which the inhibition of ligand binding was 37%.

In the case of `COc1ccc(OC)c(C2Nc3c(Cl)ccc(C(=O)O)c3C3C=CCC32)c1` (centres undefined), the inhibition of ligand binding was 0%.

`CC1CCC2(C)c3[nH]c4ccccc4c3CCN2C1=O` (centres undefined): the inhibition of ligand binding was 0%.

Take `COc1cc(NC(=O)c2cccs2)c(C(=O)OCC(=O)NC(=O)NCc2ccccc2)cc1OC`: the inhibition of ligand binding was 24%.

On to `CC(C)COc1ccc2c(c1)c1c3n2CCNC3CCC1` (centres undefined), for which the inhibition of ligand binding is 22%.

Turning to `COc1cc([N+](=O)[O-])cc2c1NC(c1ccc(Br)cc1)C1CC=CC21` (centres undefined), the inhibition of ligand binding is 0%.

Consider `COc1cc2c(c([N+](=O)[O-])c1)NC(c1ccc(Br)cc1)C1CC=CC21` (centres undefined), for which the inhibition of ligand binding was 0%.

For `CC(=O)OC1CC2(C)C(=O)CCC2C2CCc3cc(O)ccc3C12` (centres undefined), the inhibition of ligand binding was 23%.

In the case of `CC(C)C1Nc2ccc(C(=O)O)cc2C2C=CCC21` (centres undefined), the inhibition of ligand binding was 36%.
